Screens: PubChem, National Center for Advancing Translational Sciences (NCATS)
HepG2 tox: HepG2 cytotoxicity, counter-screen for TGF-b inhibitors; HepG2 CAGA-GFP viability, ATP luminescence, 18 h; Potency, µM (titrated, usually from 46.1 µM), inactives show top-dose activity change, negative = cytotoxicity, usual class: cytotoxic; 0.76% of 410,000 active; AID 588856; also: potency is read from the fitted curve at half-maximal effect
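CellTiter-Glo luminescence gave cytotoxicity after 18 hours at 37 degrees C. The cells were HepG2 CAGA-GFP in 1% FBS DMEM, stimulated with 500 pg/mL TGF-beta after compound addition. %Activity was normalised to no-cell wells (complete cell-killing) and DMSO (no toxicity), and curves were fitted and classified.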
TDP1 inh: inhibitors of human tyrosyl-DNA phosphodiesterase TDP1; Q9NUW8; recombinant TDP1, AlphaScreen DNA substrate cleavage; Potency, µM (highest dose often 130 µM), for the others: at the top dose activity change, negative = inhibition, usual class: inhibitors; 0.28% of 350,000 active; also: potency is read from the fitted curve at half-maximal effect; % is scaled to controls: 0 for no effect and ±100 for the full control effect; nearly all actives have a fitted effect of over 40% in size
Target sequence (Q9NUW8 whole entry, looked up): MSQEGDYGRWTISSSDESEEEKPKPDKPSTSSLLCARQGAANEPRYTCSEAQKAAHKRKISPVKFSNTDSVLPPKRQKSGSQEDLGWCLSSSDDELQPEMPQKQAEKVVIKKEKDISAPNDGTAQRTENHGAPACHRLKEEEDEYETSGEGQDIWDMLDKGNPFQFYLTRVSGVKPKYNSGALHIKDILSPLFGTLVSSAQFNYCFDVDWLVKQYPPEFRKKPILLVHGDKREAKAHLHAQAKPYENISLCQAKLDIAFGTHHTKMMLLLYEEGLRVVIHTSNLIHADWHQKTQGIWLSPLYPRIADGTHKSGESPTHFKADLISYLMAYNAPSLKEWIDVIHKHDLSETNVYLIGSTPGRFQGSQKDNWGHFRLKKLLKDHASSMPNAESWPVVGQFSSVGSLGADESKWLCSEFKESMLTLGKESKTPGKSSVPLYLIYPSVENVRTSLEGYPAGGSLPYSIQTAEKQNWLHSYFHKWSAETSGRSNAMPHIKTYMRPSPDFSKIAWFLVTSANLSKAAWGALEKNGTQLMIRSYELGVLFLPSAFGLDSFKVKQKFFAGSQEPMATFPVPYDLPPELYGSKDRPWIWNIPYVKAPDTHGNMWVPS
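Here, a 5' biotin and 3' phosphotyrosine-FITC DNA oligonucleotide reports Tdp1 activity: intact substrate bridges AlphaScreen beads, while cleavage leaves a 3' phosphate and drops signal. All incubations at room temperature.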
DT40 TDP1 no CPT: qHTS for Inhibitors of human tyrosyl-DNA phosphodiesterase 1 (TDP1): qHTS in cells in absence of CPT; DT40 Tdp1-/- hTDP1 cells, no CPT, ATP luminescence, 48 h; Potency, µM (titrated, usually from 46.2 µM), without a hit: top-dose activity change, negative = growth inhibition, most hits filed as inhibitors; 15% of 420,000 active; AID 686978, 2013; also: potency is read from the fitted curve at half-maximal effect; % is scaled to controls: 0 for no effect and ±100 for the full control effect; nearly all actives have a fitted effect of over 55% in size
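Luminescent ATP content (CellTiter-Glo) served as the growth readout. Knockout chicken DT40 cells expressing human TDP1 were exposed to compounds without camptothecin for a minimum 48 hr at 37 °C.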
TDP1 cell CPT: growth inhibition of DT40 Tdp1-/-;hTDP1 cells with camptothecin (screen for TDP1 inhibitors). chicken DT40 Tdp1-/-;hTDP1 cells + 20 nM CPT, ATP luminescence, 48 h. Potency, µM (series often up to 46.2 µM), inactives show at the highest dose activity change, negative = growth inhibition, most hits filed as inhibitors. 12% of 420,000 active; also: potency is read from the fitted curve at half-maximal effect; % is scaled to controls: 0 for no effect and ±100 for the full control effect; nearly all actives have a fitted effect of over 55% in size
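Chicken DT40 Tdp1-/- cells complemented with human TDP1, 400 cells/well, exposed to compounds plus 20 nM camptothecin for at least 48 h at 37 C; viability read as ATP content by CellTiter-Glo luminescence.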
TGFb inhibitor: blocks TGF-b signaling | 1.2% of 410,000 active | Potency, µM (titrated, usually from 46.1 µM), for inactives: at the top dose activity, negative = inhibition, actives largely listed as inhibitors | HepG2 CAGA-GFP TGF-b/SMAD3 reporter, GFP fluorescence, 18 h; TGF-beta stimulated, 500 pg/mL final | AID 588855; also: potency is read from the fitted curve at half-maximal effect; % is scaled to controls: 0 for no effect and ±100 for the full control effect; nearly all actives have a fitted effect of over 65% in size
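TGF-beta reporter screen: HEPG2 CAGA-GFP, 1% FBS, 500 pg/mL TGF-beta final, 18 h; per-cell GFP summed per well; curves fitted and categorized by class.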
IL1B secr inh: blocks inflammasome-driven IL-1 beta release; activity change, % at 57.5 µM; THP-1 LPS/ATP IL-1B secretion, AlphaLISA, 16 h; active compounds read low; 4.7% of 360,000 active; in the data active = activity change below about -50%; inconclusive = mostly about -30% to -49%; also: % is scaled to controls: 0 for no effect and ±100 for the full control effect
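THP-1 cells pretreated 1 hr with compounds (up to 57.5 uM final), then stimulated with LPS (250 ng/mL final) plus ATP (1.25 mM final); secreted IL-1B measured by AlphaLISA after 16 hr, decreased signal indicating inhibition.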
The depositor's hits bear a star; ? = inconclusive; . = no result shown; ! = not active in a repeat; [ ] = dose if it differs, or a comment. The list is not random: actives were taken first. Their share in the collection is about 18%. Unless noted, calls follow the shape of the dose curve; as a rule, active = well fitted curve in the direction sought with a large enough effect; inconclusive = small, poorly fitted or top-dose-only effect, or another doubt; inactive = no such curve, though single readings can be large; an effect the other way counts as inactive or inconclusive.

SMILES	HepG2 tox	TDP1 inh	DT40 TDP1 no CPT	TDP1 cell CPT	TGFb inhibitor	IL1B secr inh
CCCc1ccc(OCc2ccc(C(=O)NN)o2)c(OC)c1	-19%	.	23µM*	6%	-19%	26
CN(C)c1ccc(/C=C2\C=Cc3cc([N+](=O)[O-])ccc32)cc1	-35%	.	?	?	-14%	.
Cn1c(=O)c([N+](=O)[O-])c(N2CCN(Cc3ccc4c(c3)OCO4)CC2)c2ccccc21	-3%	.	8.2µM*	13µM*	-20%	-22
NS(=O)(=O)c1ccc(NC(=O)COC(=O)COc2ccc(Br)cc2)cc1	-17%	6%	14%	-7%	-11%	4
CCN(CC)c1ccc(CNS(=O)(=O)c2cc3c(cc2C)NC(=O)CO3)cc1	-16%	3%	?	?	?	.
Cc1ccccc1NC(=O)Cn1c(=O)n(Cc2ccc3c(c2)OCO3)c(=O)c2ccc(C(=O)NC3CCCCC3)cc21	-9%	-7%	7.3µM*	5.8µM*	-17%	.
CC(Cc1cccs1)NC(=S)Nc1ccc(Cl)cc1 (stereo unspecified)	-33%	4%	?	?	?	-96*
CC1CCN(CCCNC(=O)c2cc3c(s2)-c2ccccc2OC3)CC1	-65%	3%	?	?	?	-27
CCOc1ccc(S(=O)(=O)Nc2cc(OC)ccc2OC)cc1	-43%	7%	0.33µM*	0.37µM*	?	-4
Cc1ccccc1Cn1c(=O)n(CCCCC(=O)NCCc2ccccc2)c(=O)c2ccccc21	3%	5%	?	-21%	12%	.
Cc1c(Cl)ccc2sc(NC(=O)c3ccc(S(=O)(=O)N4CCCC4)cc3)nc12	-20%	-5%	-21%	-25%	-1%	.
Cc1ccc(C)c(NS(=O)(=O)c2cc(C(=O)Nc3ccccc3-c3ccccc3)ccc2C)c1	4%	-2%	?	?	?	?
O=C(c1ccccc1)N1CCN(c2nc3ccc([N+](=O)[O-])cc3s2)CC1	-38%	-1%	5.2µM*	6.5µM*	?	-2
O=C(CN1C(=O)NC2(CCCC2)C1=O)OCc1ccc(Cl)c(Cl)c1	-36%	.	21µM*	16µM*	-10%	-1
CC(=O)N1CCCc2cc(S(=O)(=O)N3CCCC(C(=O)NCc4ccc(C)cc4)C3)ccc21 (stereo unspecified)	6%	4%	23µM*	18µM*	?	82
CCOc1ccc(Nc2nc3cc(S(=O)(=O)N(CC)CC)ccc3o2)cc1	-34%	1%	7.3µM*	5.8µM*	-12%	43
CN(CC(=O)Nc1cccc(F)c1)C(=O)CC1CC2CCC1C2 (stereo unspecified)	-2%	1%	3%	-30%	-6%	2
CCOc1ccc(S(=O)(=O)Nc2cc(OC)c(OC)cc2C(=O)O)cc1	-7%	-7%	2%	-9%	-4%	17
Cc1cc(C)c(C)c(S(=O)(=O)ON2C(=O)c3ccccc3C2=O)c1C	9%	-4%	2.3µM*	2.6µM*	?	-119*
CCc1ccc(S(=O)(=O)/N=C2\C=C(Nc3ccc(C(=O)O)cc3)C(=O)c3ccccc32)cc1	-109%	5%[0.0935 µM]	23µM*	18µM*	16µM*	-99*
Cc1ccc(-c2n[nH]c(=O)c3ccccc23)cc1S(N)(=O)=O	-11%	.	-20%	-22%	-6%	5
Cc1ccc(SCC(=O)OCC(=O)N(CC(C)C)c2c(N)n(Cc3ccccc3)c(=O)[nH]c2=O)cc1C	-156%	0%	?	?	18µM*	-19
Cc1ccc(C2=C(c3ccc([N+](=O)[O-])cc3)C(=O)OC2)cc1C	-1%	6%	18µM*	?	-3%	-2
O=C(c1cccc(OC2CCN(Cc3ccc(F)cc3Cl)CC2)c1)N1CCCC1	-27%	2%	?	21µM*	?	14
COc1ccccc1C(=O)N(c1ccc(C)cc1)S(=O)(=O)c1ccc(Cl)cc1	-39%	0%[12.3 µM]	?	?	?	.
SMILES	HepG2 tox	TDP1 inh	DT40 TDP1 no CPT	TDP1 cell CPT	TGFb inhibitor	IL1B secr inh
COc1ccc(-c2nc3c(-c4ccc(F)cc4)cnn3cc2C)cc1F	-20%	-8%	15µM*	23µM*	-14%	4
COc1cccc(/C=C2\Oc3cc(OCC(=O)N4CCCC4)ccc3C2=O)c1OC	-36%	7%	?	?	?	-1
Cc1ccc([N+](=O)[O-])cc1NC(=O)CCSc1ccc(Cl)cc1	-3%	0%	-33%	-15%	-6%	0
Cc1nc2ccc(NC(=O)Cc3ccc(Br)cc3)cc2s1	-7%	.	-10%	-18%	-3%	-11
COc1cc(C(=O)NCCc2c[nH]c3ccccc23)ccc1OCc1c(C)noc1C	2%	8%	18µM*	?	-1%	-77*
CCN(CC)C(=O)C1=C(C)N(Cc2ccccc2)C(=O)C(CC(=O)NCc2cccc3ccccc23)C1 (stereo unspecified)	-24%	.	18µM*	?	-16%	-21
COc1ccc(-c2cc(C(F)(F)F)n3nc(C(=O)NCCCn4ccnc4)cc3n2)cc1	-27%	0%	?	-30%	-4%	-59*
CCCCC(=O)Nc1nnn(CCC)n1	-11%	5%	-4%	-1%	19%	-7
Cc1ccccc1CNc1ncnc2cc(Cl)ccc12	-13%	.	?	-6%	6%	53
Cc1ccccc1NC(=O)CCCNC(=O)c1ccc(Cl)cc1	5%	6%	-15%	2%	-8%	39
COc1ccc(CN2CCN(C(C)=O)CC2)cc1OC1CCN(C(=O)c2ccc3[nH]c(C)c(C)c3c2)CC1	.	.	-28%	-11%[9.04 µM]	.	.
CC(=O)c1cn(CC(=O)Nc2ccccc2F)c2ccccc12	-12%	.	12µM*	18µM*	-2%	21
Cc1ccccc1C(=O)Nc1ccc(Cl)cn1	-2%	0%	21µM*	16µM*	19%	-1
Cc1ccccc1OC[C@H](O)CO	.	8%[56.1 µM]	.	.	.	.
CCOc1cc(CNc2ccccc2)cc(Br)c1OCC(=O)NC(C)(C)C	-23%	4%	?	?	?	-87*
COC(=O)CNC(=O)c1cnn(-c2ncc3c(n2)-c2ccccc2CCC3)c1C1CC1	.	.	-26%	-13%[9.04 µM]	.	.
CCc1ccc(C(c2ccc(CC)cc2)C(Cl)Cl)cc1	-31%	20µM*!	0%	7%	1%	2
Cc1c(C(N)=O)sc2ncn(CC(=O)N(C)C3CCCCC3)c(=O)c12	-1%	-3%	-8%	-4%	3%	0
